Source: PubChem BioAssay AID651558 (National Center for Advancing Translational Sciences (NCATS), 2012)
“And” between values parts separate entries of the source, which are not always exact repeats. Equal entries are not always repeated. Out of some 1,200 compounds screened, about 480 (40%) were called active. About 29% were inconclusive and are not listed. Calls come from the whole dose curve; as a rule, active = well fitted inhibition curve with a large enough effect; inconclusive = small, poorly fitted or top-dose-only effect; inactive = no such curve, though single readings can be large or run the other way. This is one part of the list. Entries that show only a call come without a potency.

experiment: qHTS Assay to Find Inhibitors of Chronic Active B-Cell Receptor Signaling: Hit Validation in Primary Screen; settings: ABC-DLBCL IkB-luc/CBR ratio luminescence, 4 h; series mostly up to 46.1 µM; note: nearly all actives have a fitted effect of over 75% in size
Summary of the method: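 TMD8 ABC-DLBCL cells carrying doxycycline-inducible IkBa-green luciferase fusion and free red luciferase, 0.5% FBS, dosed 46 uM–3 nM with doxycycline for 4 h at 37C. Green/red luminescence ratio normalized to basal and 10 uM MG-132.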
Potency is the fitted concentration of half-maximal effect.

Compound | Potency
O=C(/C=C\c1ccccc1)Oc1cccc2cccnc12 | inactive
O=C1NC(=Nc2ccc(O)cc2)S/C1=C\C=C\c1ccco1 | 2.91 µM (active)
COc1cc(-c2noc(C)c2-c2ccc3[nH]ccc3c2)cc(OC)c1OC | 14.6 µM (active)
COc1cc(C(=O)c2cocc2C(=O)c2ccc3c(c2)OCO3)cc(OC)c1OC | 14.6 µM (active)
COc1cc(OC)cc(C(=O)NCc2cc(C)nc3ccccc23)c1 | inactive
COc1ccc2nc(NC(=S)NC(=O)c3ccco3)sc2c1 | inactive
CCC(C)NC(=O)c1ccccc1NC(=O)c1ccc(CSc2ccccc2)cc1 (stereo not drawn) | inactive
Cc1cc(C)c2nc(SCC(=O)N3CC(=O)Nc4ccccc43)c(C#N)cc2c1 | 3.66 µM (active)
CCOC(=O)C(NCc1ccccc1)(NC(=O)c1ccccc1)C(F)(F)F (stereo not drawn) | inactive
C=CCN(CC=C)C(=S)NC(=O)c1ccc(OC)cc1 | inactive
CCn1c(SCC(=O)c2ccc(Cl)cc2)nnc1C(C)C | inactive
COCCNC(=S)N/N=C(\C)c1ccc(Cl)s1 | inactive
NC(=O)NC[C@@H]1CC[C@@H](Cc2ccc(-c3ccccc3)cc2)O1 | inactive
Cc1ccc(Nc2nc(-c3c(C)nc4ccccn34)cs2)cc1 | 0.259 µM (active)
CCc1ccc(/C=N/NC(=O)c2cc(-c3ccncc3)nc3ccccc23)s1 | 8.2 µM (active)
CCNC(=O)[C@H]1O[C@@H](n2cnc3c(N)nc(NCCc4ccc(CCC(=O)O)cc4)nc32)[C@H](O)[C@@H]1O | 0.0731 µM (active)
Cc1ccccc1C1=NC(C(F)(F)F)(C(F)(F)F)c2c(n(C)c(=O)n(C)c2=O)N1 | inactive
Cc1ccsc1/C=C/C1=NCCCN1C | inactive
CCOc1ccc(NC(=O)c2cc(OC)nc3ccccc23)cc1 | 5.17 µM (active)
COc1ccc(C2=NN(C(C)=O)C(c3cccs3)C2)cc1OC (stereo not drawn) | inactive
COc1cc(-c2noc(C)c2/C=C/c2ccc(OC(C)=O)cc2)cc(OC)c1OC | 4.61 µM (active)

Compound | Potency
COc1cc(NC(=O)COC(=O)Cc2ccc(-c3ccccc3)cc2)cc(OC)c1 | inactive
Cc1cc(=O)[nH]c2ccc(S(=O)(=O)Nc3ccc(O)cc3)cc12 | inactive
Oc1[nH]c2ccccc2c1N=NC(=S)N1CCOCC1 | inactive
CCCc1nc([N+](=O)[O-])c(S(=O)(=O)c2ccccc2)n1CC(C)C | 16.4 µM (active)
CCN(CC)S(=O)(=O)c1ccc(N2CCOCC2)c(NC(=O)c2[nH]c(C)c(C(C)=O)c2C)c1 | inactive
Cc1ccccc1N=Nc1c(C)[nH]n(C(N)=S)c1=O | inactive
O=C(CSc1cccc[n+]1[O-])c1ccc(Cl)cc1 | inactive
Cc1ccc2[nH]c(-c3ccccc3)cc(=O)c2c1 | 5.17 µM (active)
O=C(Nc1ncc(Cc2ccc(SC(F)F)cc2)s1)c1ccc(OC(F)F)cc1 | 0.651 µM (active)
CCCC(=O)OCCNc1cc(Sc2nccn2C)c2nonc2c1[N+](=O)[O-] | 3.66 µM (active)
CC1=Nc2cc(C(=O)NCCCOC(C)C)ccc2Sc2ccc(C)cc21 | 7.31 µM (active)
CCN(CC)c1ccc2c(c1)OC(N)=C(C#N)C2c1cccnc1 (stereo not drawn) | 1.03 µM (active)
Cc1ccc(N=Nc2c(C)[nH]n(C(N)=S)c2=O)cc1 | inactive
Clc1ccc2nc(-c3ccccc3)nc(C(Cl)Cl)c2c1 | 4.61 µM (active)
Cc1cc(C(=O)OCC(=O)Nc2c(Cl)cccc2Cl)c(C)o1 | inactive
COc1ccc(/C=C2\CCc3ccccc3C2=O)cc1O | 13 µM (active)
C=CCNC(=S)N/N=C/c1ccc(C(C)(C)C)cc1 | inactive
COC(=O)c1cc(C(=O)N2CCN(c3cccc(Cl)c3)CC2)cc([N+](=O)[O-])c1 | 5.8 µM (active)
O=C(c1ccc(Cl)cc1)c1cc([N+](=O)[O-])ccc1N1CCOCC1 | 5.8 µM (active)
CC1CCN(C(=O)CCCOc2cc(=O)n(C)c3ccccc23)CC1 | 23.1 µM (active)
Cc1ccc(C(=O)c2cc([N+](=O)[O-])ccc2N2CCCCC2)c(C)c1 | 1.03 µM (active)

Compound | Potency
Cc1cc(Cl)ccc1OCCCC(=O)NO | 16.4 µM (active)
COc1cc(OC)cc(C(=O)N/N=C(\C)CC(=O)Nc2ccccn2)c1 | inactive
CCCCn1c(-c2csc(C(C)C)c2)n[nH]c1=S | inactive
COC(=O)c1ccccc1NC(=O)Cn1c(-c2nonc2N)nc2ccccc21 | 0.731 µM (active)
Cc1cccc(OCCCC(=O)NNC(=O)c2cccc(N(C)C)c2)c1 | inactive
N#Cc1ccccc1NC(=O)c1cccc(COc2ccc(Cl)cc2Cl)c1 | inactive
COc1ccc(C2=Nn3c(nnc3-c3ccccn3)SC2)cc1OC | inactive
Cc1cccc(C(=O)N[C@H](C(=O)Nc2nc3ccccc3[nH]2)C(C)C)c1 | 3.26 µM (active)
C/C(=N\NC(=O)c1ccc(F)cc1)c1ccccn1 | inactive
CN(C)c1nc(=Nc2cccc(Cl)c2)ss1 | 20.6 µM (active)
COCCOC(=O)c1[nH]c2c(c1C)C(=O)CC(c1ccccc1)C2 (stereo not drawn) | inactive
CNC(=S)N/N=C(\C)c1ccc(Cl)c(Cl)c1 | inactive
O=C(Oc1c(CN2CCOCC2)cc(Cl)c2cccnc12)c1ccc(F)cc1 | inactive
CCCCn1c(=O)c(F)cn(Cc2ccc(OC)c([N+](=O)[O-])c2)c1=O | inactive
CNC(=S)N/N=C/c1ccco1 | inactive
Cc1ccc(S(=O)(=O)Cc2ccc(C(=O)N3CCN(c4cccc(C)c4C)CC3)o2)cc1 | 5.17 µM (active) and 20.6 µM (active)
CC1CCc2c(sc(NC(=O)CSc3nc(N)cc(=O)[nH]3)c2C(N)=O)C1 (stereo not drawn) | 10.3 µM (active)
CC(=O)Nc1ccc(S(=O)(=O)N2c3ccccc3C(C)=CC2(C)C)cc1 | 4.11 µM (active)
CCCC1=Nc2cc(C(=O)NCCCOC(C)C)ccc2Sc2ccccc21 | 20.6 µM (active)
C/C(=N\NC(=O)c1c([N+](=O)[O-])c(C)nn1C)c1ccc(NC(=O)C2CCCC2)cc1 | 9.2 µM (active)
O=C(CCCN1C(=O)/C(=C/c2ccccc2OC(F)F)SC1=S)Nc1cccnc1 | 7.31 µM (active)
